Screens: PubChem BioAssay, several laboratories
CYP2C9 inhib: blockers of cytochrome P450 2C9 activity – biochemical, luminescence, ADME assay, primary screen; inhibition, % at 5 µM; AID 777, 2007; P11712; 96,000 tested, 20% active; CYP2C9 Supersomes, luciferin-H conversion;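 active = blocking of liver enzyme CYP2C9 beyond about 50% at 5 µM, limit read from the data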
Target sequence (P11712 whole entry, looked up): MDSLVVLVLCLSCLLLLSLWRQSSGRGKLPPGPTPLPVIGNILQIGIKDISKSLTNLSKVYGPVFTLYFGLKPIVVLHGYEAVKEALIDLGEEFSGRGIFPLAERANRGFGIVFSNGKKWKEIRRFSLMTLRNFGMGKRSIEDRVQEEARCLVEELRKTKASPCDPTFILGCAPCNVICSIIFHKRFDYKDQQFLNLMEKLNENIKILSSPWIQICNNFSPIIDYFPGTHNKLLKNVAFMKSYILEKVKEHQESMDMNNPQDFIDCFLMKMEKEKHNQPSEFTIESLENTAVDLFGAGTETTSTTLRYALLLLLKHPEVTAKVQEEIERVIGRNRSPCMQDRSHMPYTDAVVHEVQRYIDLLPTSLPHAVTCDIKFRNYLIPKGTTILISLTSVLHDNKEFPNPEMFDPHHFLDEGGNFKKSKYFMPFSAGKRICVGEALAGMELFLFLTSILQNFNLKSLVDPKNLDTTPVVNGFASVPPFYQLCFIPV
PostGolgi ctrl: growth inhibition of yeast control strain, primary screen, counter-screen for post-Golgi transport modulator project | efflux-deficient yeast background strain, growth absorbance A615, 16 h | inhibition, % at 10 µM | 98,000 tested, 5% active
CYP2C19 inhib: blockers of cytochrome P450 2C19 activity – biochemical, luminescence, ADME assay, primary screen; P33261; CYP2C19 Supersomes, luciferin-H EGE luminescence, 30 min; inhibition, % at 5 µM; 96,000 tested, 21% active;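 active = CYP2C19 inhibition above a set limit at 5 µM in the primary screen, cut at about 50% in these data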
CYP2C19 activ: human CYP2C19 activators, primary screen, biochemical, luminescence. activation factor at 5 µM. Cytochrome P450 2C19 (Homo sapiens), P33261. 96,000 tested, under 10 active. recombinant CYP2C19, luciferin-H EGE luminescence; stronger effect = higher value; 0 = fully inhibited enzyme, 1 = untreated enzyme. AID 1025, 2008;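 active = activation factor of at least 2 at 5 µM in the primary screen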
PostGolgi yeast: phenotypic screen on post-Golgi transport, primary screen. post-Golgi transport phenotypic cell assay. inhibition, % at 10 µM. 98,000 tested, 0.9% active. AID 739, 2007;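 note: yeast cells grown in 1536-well plates; yeast grown about 18 h at 30C before absorbance read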
CYP2C9 activ: human CYP2C9 activators, primary screen, biochemical, luminescence; Cytochrome P450 2C9 (Homo sapiens), P11712; recombinant CYP2C9, luciferin-H conversion; stronger effect = higher value; factor 1 = untreated enzyme, 0 = blocked; activation factor at 5 µM; 96,000 tested, 1.4% active;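 active = activation factor of 2 or more for CYP2C9 at a 5 µM dose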
Numbers stand for hits; - = inactive; . = no result shown. An excerpt weighted towards active compounds, which were near 32% of everything screened. Cut-off read from the data, not from the text of the source, unless noted: active = inhibition above about 30%; inactive = the rest.

SMILES | CYP2C9 inhib | PostGolgi ctrl | CYP2C19 inhib | CYP2C19 activ | PostGolgi yeast | CYP2C9 activ
CCCCn1c2nc3ccccc3nc2c2c(=O)n(CCC(C)C)cnc21 | - | - | - | - | - | -
CCOC(=O)C(NC(=O)c1ccccc1)(N1CCCC1=O)C(F)(F)F (configuration not stated) | - | - | 53.0 | - | - | -
CC(C)COc1cc(=O)[nH]c(SCC(C)C)n1 | - | - | - | - | - | -
Cc1cc(OCC(=O)Nc2ccc(F)c(F)c2)nc(C(C)C)n1 | - | - | 73.3 | - | - | -
CC(C/C=N/NC(=O)COc1cc(Cl)ccc1Cl)c1ccccc1 (configuration not stated) | - | - | 70 | - | - | -
COc1cc(C)ccc1NC(=O)c1ccc(S(=O)(=O)N2CCOCC2)cc1 | - | - | - | - | - | 2.9
CC(C)Sc1nc(N2CCCC2)c2c(c1C#N)CC(C)(C)OC2 | 86.7 | - | 60.9 | - | - | -
CCOc1ccccc1C(=O)Nc1nnc(C(C)C)s1 | - | - | - | - | - | -
CC1(C)OC(=O)C2(Cc3ccccc3N3CCCCC32)C(=O)O1 (configuration not stated) | - | - | 61 | - | - | -
COc1cccc(C2CC(c3cccc(Br)c3)n3nc(N)nc3N2)c1 (configuration not stated) | - | - | - | - | - | -
O=c1c2cc(N3CCOCC3)ccc2[nH]c(=S)n1CCCN1CCCCCC1 | - | - | - | - | - | -
COc1ccc(OCCOC(=O)Nc2ccccc2)cc1 | - | - | 82 | - | - | -
Cc1[nH]c2ccccc2c1C(=O)COC(=O)C1CC(=O)N(Cc2ccco2)C1 (configuration not stated) | - | - | 56 | - | - | -
CCCCNCc1cc(Br)c(OCC(=O)N2CCOCC2)c(OC)c1 | - | - | - | - | - | -
COC(=O)c1sc(NC(C)=O)c(C(=O)OC)c1C | - | - | - | - | - | -
Cc1ccc(S(=O)(=O)/C(C#N)=C/c2c(N3CCC(C(N)=O)CC3)nc3c(C)cccn3c2=O)cc1 | 80 | - | - | - | - | -
COc1ccccc1NC(=O)c1nnn(CC(=O)Nc2cccc(SC)c2)c1N | - | - | - | - | - | -
c1ccc(SCc2nc(-c3cccnc3)no2)cc1 | 59 | - | 93 | - | - | -
O=C(Nc1ccc(Br)c(Cl)c1)C1CC1 | - | - | - | - | - | -
CCOP(=O)(c1ccc(N(C)C)cc1)C(O)c1c(Cl)cccc1Cl (configuration not stated) | 59 | - | 65 | - | - | -
CC1CC(C)CN(c2ccc(-n3cnnn3)cc2[N+](=O)[O-])C1 (configuration not stated) | - | - | 64 | - | - | -
CCOc1ccc(OCC)c(NC(=O)C2COc3ccccc3O2)c1 (configuration not stated) | - | - | - | - | - | -
O=C(Nc1cc(C(F)(F)F)ccc1N1CCOCC1)c1ccccc1F | - | - | - | - | - | -
Cc1cc(Cl)ccc1OCC(=O)N1CCCCC1 | - | - | 87.5 | - | - | -
CCOC(=O)c1cccc(NC(=O)CCc2nc(-c3ccccc3F)no2)c1 | - | - | - | - | - | -
SMILES | CYP2C9 inhib | PostGolgi ctrl | CYP2C19 inhib | CYP2C19 activ | PostGolgi yeast | CYP2C9 activ
O=S(=O)(CC(O)COc1ccccc1Cl)c1ccccc1 (configuration not stated) | - | - | - | - | - | -
CCC(=O)N1CCN(c2ccc(NC(=O)c3cc4ccccc4o3)cc2Cl)CC1 | 50 | 38 | - | - | - | -
Cc1ccc(O)c(C(=O)c2cnc3c(c2)CN(CCC(C)C)C(=O)N3)c1 | 64 | - | - | - | - | -
Cc1ccc(S(=O)(=O)N2C=CC(C(F)(F)F)=NCC2)cc1 | - | - | - | - | - | -
CCN(CC)C(=O)CSCc1cnn(-c2ccccc2)c1-n1cccc1 | - | - | - | - | - | -
CCN(c1cccc(C(F)(F)F)c1)S(=O)(=O)c1ccc2c(c1)CCN2C(C)=O | - | - | 61 | - | - | -
